Screening data (PubChem BioAssay)
This is a sample that favours compounds with a hit; in the whole collection about 27% have one here.
CYP2C19 inhib: blocks human cytochrome P450 2C19; CYP2C19 Supersomes, luciferin-H EGE luminescence, 30 min; inhibition, % at 5 µM; hit rate 21% among 96,000; P33261;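 active = CYP2C19 inhibition above a set limit at 5 µM in the primary screen, cut at about 50% in these data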;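 also: plate controls were negative control wells for no effect and 2.5 mM tranylcypromine positive control for full effect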
CYP2C9 act: increases human cytochrome P450 2C9 activity. recombinant CYP2C9, luciferin-H conversion, luminescence; active compounds read high; factor 1 = untreated enzyme, 0 = blocked. activation factor at 5 µM. hit rate 1.4% among 96,000. AID 1024;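 active = activation factor of 2 or more for CYP2C9 at a 5 µM dose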;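 also: 0 = sulfaphenazole-blocked wells and 1 = vehicle-only wells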
sEH inhibitor: blocks human soluble epoxide hydrolase activity; recombinant human sEH enzymatic activity assay; AID 707; hit rate 0.34% among 91,000; inhibition, % at 2 µM; in the data active = inhibition above about 80%
Target sequence (P34913 whole entry, looked up): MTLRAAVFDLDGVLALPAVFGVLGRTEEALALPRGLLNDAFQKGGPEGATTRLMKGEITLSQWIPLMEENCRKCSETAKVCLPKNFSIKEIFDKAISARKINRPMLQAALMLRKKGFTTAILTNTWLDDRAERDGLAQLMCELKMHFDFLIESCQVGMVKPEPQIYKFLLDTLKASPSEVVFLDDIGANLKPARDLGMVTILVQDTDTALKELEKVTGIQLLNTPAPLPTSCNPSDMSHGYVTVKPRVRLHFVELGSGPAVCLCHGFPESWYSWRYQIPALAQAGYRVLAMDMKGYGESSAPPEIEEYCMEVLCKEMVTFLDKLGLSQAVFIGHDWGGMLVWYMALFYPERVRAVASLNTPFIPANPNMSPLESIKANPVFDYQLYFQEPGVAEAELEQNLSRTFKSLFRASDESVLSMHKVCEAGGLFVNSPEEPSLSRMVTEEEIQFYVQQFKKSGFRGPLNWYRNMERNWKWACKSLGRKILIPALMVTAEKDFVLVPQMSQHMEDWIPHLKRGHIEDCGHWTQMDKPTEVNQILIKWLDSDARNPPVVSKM
CYP2C9 inhib: blocks human cytochrome P450 2C9; AID 777; CYP2C9 Supersomes, luciferin-H conversion, luminescence; P11712; hit rate 20% among 96,000; inhibition, % at 5 µM;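 active = blocking of liver enzyme CYP2C9 beyond about 50% at 5 µM, limit read from the data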
sEH act: increases human soluble epoxide hydrolase activity | activation, % at 2 µM | hit rate 0.04% among 91,000 | purified human sEH enzymatic activity, activator screen | P34913; in the data active = activation above about 37%
CYP2C19 act: increases human CYP2C19 enzyme activity; 96,000 tested, under 10 active; recombinant CYP2C19, luciferin-H EGE luminescence; active compounds read high; 0 = fully inhibited enzyme, 1 = untreated enzyme; activation factor at 5 µM;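 active = activation factor of at least 2 at 5 µM in the primary screen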;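 also: 0 = wells with 2.5 mM tranylcypromine and 1 = vehicle-only wells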
Starred values were filed as active, the others as inactive; . = no result shown.

SMILES | CYP2C19 inhib | CYP2C9 act | sEH inhibitor | CYP2C9 inhib | sEH act | CYP2C19 act
COc1ccc(-c2oc(NC(=O)CSc3ncn[nH]3)c(C#N)c2-c2ccc(OC)cc2)cc1 | 36.9 | 0.3 | 11.0 | 70.2* | -12.3 | 0.6
O=C(NCCCN1CCc2ccccc2C1)Nc1ccc(Cl)cc1 | 13.4 | 1 | 24.1 | 4.0 | -23.2 | 0.9
CCOc1ccc(NC(=O)C(=O)NCCCn2ccnc2)cc1 | 72.8* | 0.4 | 4.6 | 60.2* | -2.3 | 0.3
CCOc1ccc(NC(=O)CN2C(=O)COc3ccc(Cl)cc32)cc1 | -1.7 | 1.1 | -0.9 | -9.0 | 0.0 | 1
Cc1cc(C)cc(NC(=O)CN2CCN(c3ncccn3)CC2)c1 | 26.4 | 0.8 | 0.9 | 23.6 | -2.3 | 0.7
CCCSc1nc(C)nc2c1c(=O)n(C)c(=O)n2C | 5.2 | 0.9 | . | 6.8 | . | 0.9
N#Cc1c(N)nc2c(c1N)CC(=O)N2c1ccc(Cl)cc1 | 51.5* | 0.7 | -3.8 | 30.5 | 5.4 | 0.5
COc1ccc2c(c1)CCc1cc(C(=O)N3CCN(c4ccc(N5CCOCC5)nn4)CC3)sc1-2 | -1.2 | 1 | . | 3.1 | . | 1
COC(=O)c1cc(Cl)c(NC(=O)/C=C/c2ccc(OC)c(OC)c2)cc1OC | 11.2 | 0.9 | -13.4 | 14.7 | 16.5 | 0.9
CCN(CCCNC(=O)c1cn(CC)c2ccc(S(=O)(=O)N(C)C)cc2c1=O)c1cccc(C)c1 | 41.9 | 0.2 | 10.8 | 76.8* | -14.6 | 0.6
CCc1nc2oc3ccccc3c(=O)c2c(=O)n1Cc1ccccc1 | 3.4 | 1 | -9.2 | 4.3 | 10.6 | 1
CC(=O)Nc1ccc(S(=O)(=O)N2CCc3ccccc3C2)cc1 | 65.0* | 1.6 | 3.0 | -58.1 | -3.1 | 0.3
Cc1nn(-c2ccccc2)c2sc(C(=O)N3CCCCC3)cc12 | 22.5 | 0.8 | . | 17.6 | . | 0.8
COc1ccc(S(=O)(=O)Nc2ccccc2C(=O)NCc2ccco2)cc1 | 62.3* | 1.1 | -2.8 | -7.4 | 4.2 | 0.4
CCCC(=O)Nc1c2c(nn1-c1ccc(OC)cc1)CS(=O)(=O)C2 | -9.9 | 1 | -3.5 | 4.6 | 4.5 | 1.1
O=C(COC(=O)c1cccnc1)Nc1ccccc1 | . | . | 14.1 | . | -11.3 | .
CC(C)C(c1nnnn1Cc1ccc(F)cc1)N1CCN(C(=O)c2ccco2)CC1 (stereo unspecified) | 50.3* | 0.4 | -0.5 | 62.1* | 4.6 | 0.5
CCC(C)NS(=O)(=O)c1ccc(NS(C)(=O)=O)cc1 (stereo unspecified) | 0.9 | 1.1 | -7.0 | -9.5 | 9.8 | 1
O=C(Nc1ccc2c(c1)OCCO2)C1CCN(S(=O)(=O)Cc2ccccc2)CC1 | 20.6 | 0.8 | 27.7 | 15.6 | -26.5 | 0.8
Brc1ccc(Oc2nsnc2N2CCOCC2)cc1 | 89.3* | 0.8 | -21.0 | 24.3 | 17.5 | 0.1
COc1cc(NC(=O)c2ccccc2Cl)ccc1NC(=O)c1ccco1 | 31.4 | 0.9 | -8.8 | 11.9 | 10.8 | 0.7
CCCCNC(=O)COC(=O)c1cc2c(C)nn(-c3ccccc3)c2s1 | 51.0* | 0.2 | . | 78.0* | . | 0.5
N#CC1(c2ccccc2)CCC(=NO)CC1 (stereo unspecified) | 36.9 | 0.8 | 3.2 | 18.9 | -1.7 | 0.6
COc1ccc(Br)cc1CNc1ccc(O)cc1 | 73.0* | 0.7 | 16.5 | 30.0 | -12.0 | 0.3
O=C(CCn1c(=O)[nH]c2ccccc2c1=O)N1CCN(c2cccc(C(F)(F)F)c2)CC1 | 67.2* | 0.6 | 14.2 | 35.5 | -13.2 | 0.3
SMILES | CYP2C19 inhib | CYP2C9 act | sEH inhibitor | CYP2C9 inhib | sEH act | CYP2C19 act
Cc1nc2ccc(NC(=O)N3CCN(c4ccccn4)CC3)cc2s1 | 22.0 | 0.2 | 21.5 | 80.3* | -23.2 | 0.8
CCC(CC)C(=O)Nc1nc(-c2ccc3c(c2)CCN3C(=O)C2CC2)c(C)s1 | 32.9 | 0.2 | -6.5 | 80.8* | 8.1 | 0.7
CC(Oc1ccc(Cl)cc1Cl)C(=O)Nc1ncccn1 (stereo unspecified) | 69.1* | 0.8 | . | 19.0 | . | 0.3
O=C1NC2(CCCC2)N=C1c1ccc(Cl)cc1 | 84.1* | 0.8 | -5.6 | 19.7 | 8.8 | 0.2
CCN(C1CCCCC1)S(=O)(=O)c1cn(C)c(=O)n(C)c1=O | 11.8 | 0.9 | -10.4 | 10.7 | 9.5 | 0.9
Clc1ccc(CN=C2Nc3ccccc3CS2)cc1 | 85.7* | 0.7 | -1.1 | 32.6 | -1.4 | 0.1
Cc1ccc(S(=O)(=O)CNC(=O)c2ccccc2)cc1 | 45.8 | 0.9 | -8.2 | 6.0 | 9.5 | 0.5
Cc1nn(Cc2ccc(Cl)cc2)c(=O)n1N(C)c1ncc(C(F)(F)F)cc1Cl | 73.2* | 0.5 | -2.6 | 49.5 | 2.5 | 0.3
C=CCc1c(C)nc(C)nc1N/N=C/c1ccc(N(C)C)cc1 | 26.8 | 1 | 13.9 | 1.2 | -13.3 | 0.7
CCOC(=O)C1=C(N)OC2=C(C(=O)CC(C)(C)C2)C1c1ccco1 (stereo unspecified) | 20.9 | 0.6 | 1.4 | 35.5 | -1.2 | 0.8
O=C(COC(=O)CCS(=O)(=O)c1ccc(Cl)cc1)Nc1ncc(Cl)cc1Cl | 50.6* | 0.8 | 14.1 | 16.1 | -14.4 | 0.5
Cc1ccc(-c2nnc(SCC(=O)N3CCCc4ccccc43)n2N)cc1 | 58.2* | 1.2 | 6.0 | -18.6 | -5.5 | 0.4
Cc1cccc(-n2c(C)nc3c(cnn3-c3ccc(F)cc3)c2=O)c1 | 4.0 | 0.9 | -22.5 | 13.9 | 22.0 | 1
CC1Cc2ccccc2N1Cc1nc2cc(C(F)(F)F)ccc2c(=O)[nH]1 (stereo unspecified) | 42.7 | 0.5 | 5.0 | 50.9* | -5.3 | 0.6
C=C(C)C1Cc2c(C)nn(-c3cc(C)c4ccccc4n3)c2C1 (stereo unspecified) | . | . | 3.1 | . | 2.6 | .
COc1cc2c(C(=O)N3CCCc4ccccc43)cn(C)c(=O)c2cc1OC | 26.0 | 0.9 | . | 10.7 | . | 0.7
Cn1c(=O)oc2cc(S(=O)(=O)N3CCC(C(=O)N4CCc5ccccc5C4)CC3)ccc21 | 3.8 | 1 | -5.8 | -3.4 | 3.1 | 1
Cc1ccc2c(c1)c1c(n2C)-c2[nH]ncc2CC1 | . | . | 2.8 | . | -0.3 | .
Fc1ccccc1NC(=S)N/N=C/c1ccccc1Br | -7.4 | 0.9 | -14.4 | 5.5 | 17.6 | 1.1
Cc1ccc(CNC(=O)c2ccc(Cn3nc(C)c(Cl)c3C)o2)cc1 | 77.9* | 0.6 | 28.9 | 44.6 | -26.5 | 0.2
O=C(CSc1n[nH]c(-c2ccncc2)n1)c1ccccc1 | 89.8* | 0 | 4.8 | 96.4* | -4.4 | 0.1
CN(C)c1ccc(/C=C(\C#N)C(=O)Nc2nc3c(s2)CCN(Cc2ccccc2)C3)cc1 | 46.3 | 0.8 | 1.8 | 19.7 | -2.9 | 0.5
CCCC(=O)N1CCN(c2ccc([N+](=O)[O-])c(NC(C)c3ccccc3)c2)CC1 (stereo unspecified) | 63.4* | 0.3 | -1.5 | 69.5* | 1.6 | 0.4
CS(=O)(=O)N1CCc2ccccc2C1 | . | . | 0.1 | . | -0.8 | .
CCOC(=O)N1CCC(Nc2ncnc3c2cnn3-c2ccc(C)cc2C)CC1 | 43.7 | 0.4 | -1.2 | 57.7* | 1.1 | 0.6
